Screens: PubChem, National Center for Advancing Translational Sciences (NCATS)
An excerpt weighted towards active compounds, which were near 7.6% of everything screened.
MCF10A rereplic: inducers of DNA re-replication in MCF 10A breast cells. AID 624296. Potency, µM (doses to about 46.1 µM), hits mostly activators. MCF 10A DNA re-replication, Hoechst nuclear intensity, 48 h. actives 2.9% (n = 350,000); also: nearly all actives have a fitted effect of over 50% in size
KCNH2 3.1 block: blocks the human KCNH2 3.1 channel isoform; U2OS KCNH2 3.1, thallium flux FluxOr; stronger effect = lower value; activity change, % (tested at about 1.8 µM); actives 0.95% (n = 340,000);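 active = maximum activity change below -70%; inconclusive = maximum activity change from -70% to -50%; inactive = maximum activity change above -50%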;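 also: thallium influx rate constant from kinetic fluorescence after stimulation buffer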
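Normalized rate constant (relative to positive and negative DMSO controls) derived from a 2 min kinetic fluorescence read after stimulation; U2OS cells expressing the 3.1 isoform via virus at 1.77 x 10^8 /mL.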
KB-3-1 cytotox: KB-3-1 parental cell cytotoxicity; KB-3-1 viability, CellTiter-Glo ATP luminescence, 72 h; Potency, µM (top dose mostly 46.1 µM), usual class: cytotoxic; actives 1.4% (n = 400,000); AID 1347075; also: nearly all actives have a fitted effect of over 60% in size
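KB-3-1 cells, DMEM (no phenol red) + 10% FBS; compound by pin transfer, 72 h, 37 °C. Readout: CellTiter-Glo luminescence after 10 min. Data normalized, curve-fitted.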
KB-V1 MDR tox: KB-V1 MDR subline cytotoxicity; KB-V1 MDR cells viability, CellTiter-Glo, 72 h; Potency, µM (top dose mostly 46.1 µM), actives largely listed as cytotoxic; actives 3.4% (n = 400,000); AID 1347076; also: nearly all actives have a fitted effect of over 60% in size
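KB-V1 MDR subline cells in DMEM (phenol-red free, 10% FBS) exposed to compounds in qHTS concentration series for 72 h at 37 degrees C. Viability read by CellTiter-Glo luminescence; concentration-effect curves fitted after normalization and correction.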
hERG WT inh: KCNH2 (human, wildtype) channel inhibition | Q12809 | U2OS, BacMam KCNH2, thallium flux FluxOr; stronger effect = lower value | activity change, % at 1.84 µM | actives 0.37% (n = 340,000) | AID 720551;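 active = maximum activity change below -70%; inconclusive = maximum activity change between -70% and -50%; inactive = maximum activity change above -50%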
Target sequence (Q12809 whole entry, looked up): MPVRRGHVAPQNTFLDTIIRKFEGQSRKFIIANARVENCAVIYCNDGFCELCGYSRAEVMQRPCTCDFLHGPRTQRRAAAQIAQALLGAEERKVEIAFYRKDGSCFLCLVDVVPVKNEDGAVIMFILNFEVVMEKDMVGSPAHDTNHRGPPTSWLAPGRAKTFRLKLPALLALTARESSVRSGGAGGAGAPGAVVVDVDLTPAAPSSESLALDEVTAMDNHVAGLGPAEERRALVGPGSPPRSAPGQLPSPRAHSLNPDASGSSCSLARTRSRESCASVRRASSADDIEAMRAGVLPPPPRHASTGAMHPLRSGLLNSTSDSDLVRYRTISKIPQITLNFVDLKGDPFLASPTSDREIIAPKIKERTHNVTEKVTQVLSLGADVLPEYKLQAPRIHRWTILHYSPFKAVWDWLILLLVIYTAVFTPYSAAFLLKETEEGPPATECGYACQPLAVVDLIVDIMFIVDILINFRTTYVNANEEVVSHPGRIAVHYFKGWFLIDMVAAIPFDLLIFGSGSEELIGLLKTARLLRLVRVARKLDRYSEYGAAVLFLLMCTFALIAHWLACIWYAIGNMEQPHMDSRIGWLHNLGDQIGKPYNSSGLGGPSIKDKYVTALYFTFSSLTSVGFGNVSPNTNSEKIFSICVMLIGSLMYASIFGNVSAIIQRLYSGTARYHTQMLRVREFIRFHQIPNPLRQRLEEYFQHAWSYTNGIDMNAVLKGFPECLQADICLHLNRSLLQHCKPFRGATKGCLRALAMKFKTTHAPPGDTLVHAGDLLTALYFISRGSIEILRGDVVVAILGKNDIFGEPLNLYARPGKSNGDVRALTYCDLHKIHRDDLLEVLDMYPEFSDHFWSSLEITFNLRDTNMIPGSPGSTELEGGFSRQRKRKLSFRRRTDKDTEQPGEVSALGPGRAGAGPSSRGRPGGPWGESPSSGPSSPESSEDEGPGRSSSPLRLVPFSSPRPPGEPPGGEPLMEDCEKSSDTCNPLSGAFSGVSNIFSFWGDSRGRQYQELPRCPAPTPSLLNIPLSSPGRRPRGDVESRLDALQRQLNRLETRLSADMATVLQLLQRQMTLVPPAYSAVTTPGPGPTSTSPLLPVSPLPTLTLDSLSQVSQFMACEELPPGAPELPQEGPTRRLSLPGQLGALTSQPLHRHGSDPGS
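U2OS cells were transduced with wild-type KCNH2 virus (2.03 x 10^8 / mL) for 4 h at room temperature, then cultured overnight at 37 C. Thallium flux was read with FluxOr dye. Rate constants were normalized to DMSO controls.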
SW480 rereplic: DNA re-replication induction in SW480 cells; Potency, µM (top dose mostly 46.1 µM), actives largely listed as activators; AID 624297; SW480 DNA re-replication, Hoechst DNA content imaging, 48 h; actives 1.8% (n = 340,000); also: nearly all actives have a fitted effect of over 55% in size
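Hoechst fluorescence of nuclei (405 nm excitation, 500-530 nm emission) measured by plate-scanning imager after 48 hr compound exposure at 37 C; re-replication scored as increased number of nuclei with elevated intensity.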
Numbers stand for hits; 0 = inactive; ? = inconclusive; - = no result shown. Unless noted, calls follow the shape of the dose curve; as a rule, active = well fitted curve in the direction sought with a large enough effect; inconclusive = small, poorly fitted or top-dose-only effect, or another doubt; inactive = no such curve, though single readings can be large; an effect the other way counts as inactive or inconclusive.

SMILES	MCF10A rereplic	KCNH2 3.1 block	KB-3-1 cytotox	KB-V1 MDR tox	hERG WT inh	SW480 rereplic
COc1ccc(CN(C)C(=O)/C=C/c2ccc(S(=O)(=O)N3CCCCCC3)cc2)cc1	?	0	?	3.26µM	0	0
Cc1cc(OCc2cccc(Cl)c2)c(C)cc1CN1CCOCC1	0	-71	0	0	0	0
Cc1cc(C)nc(NC(N)=NCCc2ccccc2)n1	18.4µM	0	5.17µM	0	0	16.4µM
COc1cccc(CC2(CO)CCCN(Cc3c(C)cc(C)cc3-n3cccn3)C2)c1 (configuration not stated)	0	-102	0	0	-124	0
CCN(CC)S(=O)(=O)c1cc(C)c(C)cc1Br	0	0	0	0	0	0
C=CCSc1nnc2nc3[nH]c4c(C)cccc4c3nn12	0	0	0	0	0	0
COc1ccc(N2CCN(CCC(N)=O)CC2)cc1	0	0	0	0	0	0
CCCCc1ccc(NC(=S)Nc2ccc(Cl)c(S(=O)(=O)N(C)C)c2)cc1	?	0	?	23µM	0	0
Cc1ccc(NC(=S)NC(=O)c2ccc(-c3ccc(Cl)cc3)o2)c(O)c1	?	0	?	?	0	0
Oc1[nH]c2ccccc2c1N=Nc1ccccc1Cl	0	-	0	0	0	0
COc1ccc(/C=N/Nc2cc(C)nc3ccccc23)cc1	1.6µM	?	15µM	?	0	4.1µM
COc1ccc(/C(C)=N/NS(=O)(=O)c2ccccc2)c(OC)c1	0	0	0	0	0	0
COc1ccc(CN(C2CCCCC2C)S(=O)(=O)c2ccc(S(=O)(=O)N(C)C)cc2)cc1OC (configuration not stated)	?	0	0	6.5µM	0	0
Cn1c(Cl)c(/C=N/OC(=O)C2CC2)c2ccccc21	0	-92	0	?	0	0
CCC(c1ccc(O)cc1)C(CC)c1ccc(O)cc1 (configuration not stated)	?	0	0	?	0	?
Cc1cccc(/C=C/c2onc(C)c2S(=O)(=O)N2CCC(C(=O)N3CCCCCC3)CC2)c1	0	0	0	0	0	?
O=C(Cc1cccs1)Nc1cccc(C(=O)Nc2ccc(C(=O)O)cc2)c1	0	0	0	0	0	0
Oc1cccc(Nc2cc(-c3ccccc3)ncn2)c1	-	-	0	?	-	-
Cc1ccc2cccc(N=Cc3c(C)[nH]n(-c4ccccc4)c3=O)c2n1	0	0	0	13µM	0	7.3µM
O=C(Nc1nc(-c2ccccn2)cs1)C1CC1	0	0	?	0	0	?
Cn1nnnc1Sc1ncnc2scc(-c3cccc(C(F)(F)F)c3)c12	3.26µM	-	?	?	-	?
Cc1ccc(C(=O)N2CCN(c3ccc(C(F)(F)F)cn3)CC2)cc1	0	0	0	0	0	0
Cc1cc(/C=N\NC(=O)CC(=O)NC2CCCCC2)c(C)n1-c1ccc(Cl)cc1	0	0	0	21µM	0	0
C#C[C@]1(O)CC[C@H]2[C@H]3[C@H](CC[C@@]21C)C1=C(CC(=O)CC1)C[C@@H]3C	0	-	-	-	-	0
Clc1ccc(/C=C\c2nccc3c2[nH]c2ccccc23)cc1	2.59µM	0	0	?	0	9.2µM
CCOC(=O)CC1(C)N(S(=O)(=O)c2ccc(C)cc2)c2ccccc2N1S(=O)(=O)c1ccc(C)cc1	-	-	0	?	-	-
Cc1ccc(S(=O)(=O)Nc2ccccc2C(=O)Nc2nc(-c3ccc(F)cc3)cs2)cc1	5.8µM	0	12µM	2.6µM	0	?
Cc1ccc(S(=O)(=O)N(C)CC(=O)N(C)Cc2cccs2)cc1	-	0	0	0	0	-
COc1ccccc1N1CCN(C(=O)c2oc3ccc(Br)cc3c2C)CC1	16.4µM	0	10.3µM	13µM	0	?
